{"source": "PubChem BioAssay AID1558", "about": "(National Center for Advancing Translational Sciences (NCATS), 2009)", "biological_target": "Microtubule-associated protein tau (Homo sapiens) (UniProt P10636)", "sequence (P10636 561-689 P618L limits assumed)": "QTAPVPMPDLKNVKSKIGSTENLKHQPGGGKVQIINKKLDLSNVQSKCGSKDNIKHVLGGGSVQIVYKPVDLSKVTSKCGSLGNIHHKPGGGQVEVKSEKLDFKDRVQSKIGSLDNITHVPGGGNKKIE", "assay": "Confirmation Concentration-Response Assay for Inhibitors of Tau Fibril Formation, Thioflavin T Binding", "conditions": "recombinant tau K18 P301L (four-repeat tau fragment) heparin fibrillization, ThT fluorescence", "excerpt": "NIH Molecular Libraries Probe Production Network [MLPCN] NIH Chemical Genomics Center [NCGC] MLPCN Grant: X01 MH083262-01 Assay Provider: Carlo Ballatore, University of Pennsylvania NCGC Assay Overview: The microtubule-associated protein tau is an abundant protein in the axons of neurons that stabilizes microtubules. With its ability to modulate microtubule dynamics, tau contributes directly or indirectly, to key structural and regulatory cellular functions. Particularly important is the influence tau exerts on axonal transport, which allows signaling molecules, trophic factors and other essential cellular constituents to travel along the axons. Under pathological conditions, tau becomes sequestered into insoluble aggregates called neurofibrillary tangles. […] This assay monitors tau fibrillization by Thioflavin T (ThT) fluorescence. […]\nFor screening, 2 uL/well human K18 P301L (15 uM unlabeled and 0.24 uM Alexa 594-labeled tau, final concentrations) in reagent buffer (100 mM sodium acetate pH 7) was dispensed into black solid 1536-well plates (Grenier) using a solenoid-based dispenser. […] After a 1 hr ambient incubation, the plates were read by an Envision (Perkin Elmer) to monitor ThT fluorescence (450/8 nm excitation and 510/23 nm emission). […]", "note": "Records with an inconclusive call do not appear. Activity calls are given as the source filed them. Calls follow the shape of the dose curve; as a rule, active = well fitted inhibition curve with a large enough effect; inconclusive = small, poorly fitted or top-dose-only effect; inactive = flat fitted curve, though single readings scatter.", "data": [{"smiles": "CC(N)[C@H](O)c1ccc(O)c(O)c1", "note": "(stereo partly specified)", "values": [{"measurement": "Potency", "value": "7.94 µM (active)"}]}]}
